Laboratory results: PubChem BioAssay (NCATS)
Results filed as inconclusive are left out. Calls of active or inactive are those of the source. Unless noted, calls follow the shape of the dose curve; as a rule, active = well fitted curve in the direction sought with a large enough effect; inconclusive = small, poorly fitted or top-dose-only effect, or another doubt; inactive = no such curve, though single readings can be large; an effect the other way counts as inactive or inconclusive.

Legend:
[1] = system: Zika virus NS2B-NS3 protease (linked construct); test: Primary screen NINDS Rhodamine qHTS for Zika virus inhibitors (AID 1347160)
Method in brief: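 Percent inhibition, normalized to uninhibited and enzyme-free controls, is fitted to a 4-parameter Hill equation. Fluorescence change comes from a 15-min cleavage of 1.5 microM bis-peptide Rhodamine110 substrate by 25 nM linked NS2B-NS3 at room temperature.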

[2] = HPAF-II Cancer Cell Toxicity qHTS against the NCATS CANVASS Library (AID 1347346)
Method in brief: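 HPAF-II cells were seeded at 1000 cells/well, allowed to settle for 4 h at 37 degrees C, then exposed to compounds in an 11-point series for 72 h. Viability was read by CellTiter-Glo luminescence.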

[3] = OV-SAHO Cancer Cell Toxicity qHTS against the NCATS CANVASS Library (AID 1347348)
Method in brief: (§1)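 ATP content after 72 h treatment, detected by CellTiter-Glo luminescence (15min room-temperature development), reflects cell viability. Wells contained 1000 cells and received compounds at 11 concentrations.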

[4] = Panc-1005 Cancer Cell Toxicity qHTS against the NCATS CANVASS Library (AID 1347349)
Method in brief: as §1

[5] = U-118MG Cancer Cell Toxicity qHTS against the NCATS CANVASS Library (AID 1347351)
Method in brief: as §1

[6] = UWB1.289-WTBRCA1 Cancer Cell Toxicity qHTS against the NCATS CANVASS Library (AID 1347354)
Method in brief: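 Cells were seeded at 1000 per well and allowed to settle 4 hours at 37 degrees C before pin transfer of compounds as an 11-point series. Viability was read by CellTiter-Glo luminescence after 72 hours' exposure.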

[7] = HPAF-II 24hr Apoptosis Induction qHTS against the NCATS CANVASS Library (AID 1347356)
Method in brief: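 HPAF-II cells (500/well) in DMEM + 10% FBS were treated with an 11-point compound series for 24 hours at 37 degrees C. Caspase-3/7 activity was then read by Caspase-Glo DEVD luminescence after 15 min.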

[8] = HEK293 18hr Apoptosis Induction qHTS against the NCATS CANVASS Library (AID 1347357)
Method in brief: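 HEK293 cells (500/well, DMEM + 10% FBS) treated with an 11-point series for 18 h at 37 degrees C. Caspase-3/7 activity read by Caspase-Glo luminescence after 15 min at room temperature.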

[9] = HEK293 24hr Apoptosis Induction qHTS against the NCATS CANVASS Library (AID 1347359)
Method in brief: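 Caspase-3/7 activation measured as luminescence from the DEVD-based Caspase-Glo reagent, 15 min at room temperature, following 24-hour compound treatment of HEK293 cells.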

[10] = HPAF-II 18hr Apoptosis Induction qHTS against the NCATS CANVASS Library (AID 1347360)
Method in brief: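 HPAF-II cells at 500/well were exposed for 18 h at 37 C to an 11-point compound series. Caspase-3/7 activity was read by Caspase-Glo luminescence after 15 min at RT.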

[11] = HEK293 12hr Apoptosis Induction qHTS against the NCATS CANVASS Library (AID 1347361)
Method in brief: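 HEK293 cells (500/well) were exposed to an 11-point qHTS concentration series for 12 hours at 37 degrees C. Caspase-3/7 activity was then read by DEVD-substrate luciferase luminescence after 15 min at room temperature.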

[12] = target: Luciferin 4-monooxygenase (Photinus pyralis) (UniProt P08659); test: Firefly luciferase counterscreen qHTS: Assay Interference Panel against the NCATS CANVASS Library (AID 1347363)
Method in brief: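 Luminescence inhibition readout: compounds (11-point qHTS) sat 15 min at room temperature with substrate mix (0.013 mM luciferin and ATP), then firefly luciferase was added and signal read 5 min later.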

[13] = KB-8-5-11 Cancer Cell Toxicity qHTS against the NCATS CANVASS Library (AID 1347364)
Method in brief: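 KB-8-5-11 cells (500/well) in DMEM + 10% FBS were exposed to compounds in an 11-point qHTS series for 72 hr at 37C, 5% CO2. Viability was read by CellTiter-Glo luminescence.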

[14] = KB-3-1 Cancer Cell Toxicity qHTS against the NCATS CANVASS Library (AID 1347366)
Method in brief: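 KB-3-1 cells (500/well) in DMEM with 10% FBS were exposed to compounds for 72 h at 37C. Viability was read by CellTiter-Glo luminescence.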

[15] = qHTS for ATAD5 Agonist screened against the NCATS CANVASS Library (AID 1347367)
Method in brief: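 Luciferase reporter under ATAD5 control, stably integrated in HEK293T cells (2000/well). Compounds (11 points) incubated 16 h at 37C; viability read first by CellTiter-Fluor, then luminescence reporting ATAD5 activation. MMS positive control.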

[16] = MCF7 Cancer Cell Toxicity qHTS against the NCATS CANVASS Library (AID 1347369)
Method in brief: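 MCF7 cells (500/well) were exposed 72 h at 37 °C to compounds in an 11-point series. Viability was read as ATP content by CellTiterGlo luminescence.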

[17] = J3T Cancer Cell Toxicity qHTS against the NCATS CANVASS Library (AID 1347371)
Method in brief: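 J3T dog glioma cells (500 cells/well) were exposed to compounds in an 11-point series for 72 hr at 37C, 5% CO2. Cytotoxicity was read as ATP content by CellTiterGlo luminescence.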

[18] = target: Nuclear receptor subfamily 1 group I member 3 (Homo sapiens) (UniProt Q14994); test: qHTS for Constitutive Androstane Receptor (CAR) Antagonist screened against the NCATS CANVASS Library (AID 1347372)
Method in brief: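 HepG2-CYP2B6-hCAR double-stable cells plated, 4hr attach; cpd pin-transferred; CITCO 50 nM final; 24hr 37C/5% CO2; CellTiter-Fluor 1hr (fluorescence), then ONE-Glo luminescence.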

[19] = target: Nuclear receptor subfamily 1 group I member 3 (Homo sapiens) (UniProt Q14994); test: qHTS for Constitutive Androstane Receptor (CAR) Agonist screened against the NCATS CANVASS Library (AID 1347373)
Method in brief: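 HepG2 cells stably expressing hCAR and a CYP2B6-2.2kb luciferase reporter were treated for 24hr at 37C with compounds (11-point qHTS) in the presence of 1.5uM PK11195. Reporter activation was read by ONE-Glo luminescence.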

[20] = qHTS for Hypoxia signaling pathway (HIF-1) antagonists against the NCATS CANVASS Library (AID 1347374)
Method in brief: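 HRE-bla ME-180 cells (2,000/well, 0.5% dialyzed FBS) were pre-incubated 5 h, then given an 11-point compound series plus CoCl2 (60 uM solution as added) for 17 h at 37C. CCF4 β-lactamase read (ex 405, em 460/530 nm) after 2 h at RT.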

[21] = qHTS for Hypoxia signaling pathway (HIF-1) agonists against the NCATS CANVASS Library (AID 1347375)
Method in brief: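 HRE-bla ME-180 cells (beta-lactamase reporter under hypoxia responsive element) in 0.5% dialyzed FBS medium, 5 h at 37C, then compound 17 h, 11-point qHTS series. CCF4-AM FRET substrate 2 h RT; 460/530 nm emission read.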

[22] = 10-beta competent E. coli microbial cell viability qHTS against the NCATS CANVASS Library (AID 1347376)
Method in brief: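 10-beta competent E. coli (0.9 OD culture diluted to 0.2 OD) exposed to compounds in an 11-point qHTS series, incubated overnight at 37C, 5% CO2. Viability read as ATP by BacTiter-Glo luminescence after 20 min at room temperature.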

[23] = DH5-alpha competent E. coli microbial cell viability qHTS against the NCATS CANVASS Library (AID 1347377); details: outcome: at 46.1 µM (top of the series)
Method in brief: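 DH5-alpha E. coli suspension (0.9 OD culture diluted to 0.2 OD) exposed to compounds in an 11-point series, overnight at 37C, 5% CO2. Viability read as ATP by BacTiter-Glo luminescence after 20 min at room temperature.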

[24] = qHTS for Inflammasome Signaling Inhibitors: IL-1-beta AlphaLISA screen against the NCATS CANVASS Library (AID 1347379)
Method in brief: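 Human THP-1 cells were pretreated 1 hr at 37 °C with compounds (up to 57.5 uM final), then stimulated with LPS (250 ng/mL final) and ATP (1.25 mM final). Secreted IL-1B was read by AlphaLISA after 16 hr.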

[25] = Inflammasome Signaling qHTS Counterscreen: IL-1-beta AlphaLISA counterscreen against the NCATS CANVASS Library (AID 1347381)
Method in brief: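 To flag interference with the AlphaLISA read-out, a known amount of purified IL-1-beta (4 pg) replaced cell supernatant. Detection used anti-IL-1-beta acceptor beads, biotinylated antibody and streptavidin donor beads at room temperature.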

[26] = qHTS for Activators of p53 Stress Response Pathway screened against the NCATS CANVASS Library (AID 1347388)
Method in brief: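 Beta-lactamase reporter driven by p53 response elements in HCT-116 cells, read as the 460 nm/530 nm emission ratio after CCF4 loading, following 16 h of exposure to an 11-point series. Cell viability was measured in the same wells by CellTiter-Glo luminescence.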

[27] = Secretion counterscreen for inhibitors of the SERCaMP assay screened against the NCATS CANVASS Library (AID 1347390)
Method in brief: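 SH-SY5Y cells with constitutively secreted GLuc reporter, 1000 cells/well, treated 20 h at 37C with compounds at 0.001 - 77 uM final; secreted luciferase read as luminescence after coelenterazine; Brefeldin A as positive control.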

[28] = qHTS for activators of dead-cell proteases activity screened against the NCATS CANVASS Library (AID 1347392)
Method in brief: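 Compounds are pin-transferred onto attached HepG2 cells, giving 11 final concentrations. After 5 h at 37C, AAF-aminoluciferin reagent is added and luminescence is recorded at room temperature.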

[29] = qHTS for inhibitors of ER calcium dysfunction: SERCaMP assay screened against the NCATS CANVASS Library (AID 1347393)
Method in brief: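 Thapsigargin-induced ER calcium depletion drives GLuc-SERCaMP secretion from SH-SY5Y cells; compounds given 16 h beforehand were scored by lowered coelenterazine luminescence after 4 h challenge.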

[30] = Vero-766 cells viability qHTS against the NCATS CANVASS Library: Counterscreen for Zika virus inhibition assay (AID 1347394)
Method in brief: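 Vero 766 cells (1000/well), without Zika virus, were exposed to compounds for 72 h at 37C. Viability was measured by CellTiter Glo luminescence. Media-only wells served as 100% inhibition.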

[31] = qHTS for inhibitors of Wild type Zika virus screened against the NCATS CANVASS Library (AID 1347396)
Method in brief: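 Using ATP-based luminescence (CellTiter Glo), this screen scores rescue of Vero 766 cells from wild-type Zika killing at 72 h post-infection. Compounds are tested in a concentration series.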

[32] = Redox Reaction Profiling qHTS: Assay Interference Panel against the NCATS CANVASS Library (AID 1347401)
Method in brief: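 Cell-free redox surrogate: 5 uM resazurin + 200 uM DTT, 50 mM HEPES pH 7.3/50 mM NaCl; cpds pinned, 11-pt qHTS; Ex525/Em598 read t0 and t=15 min, dark.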

[33] = qHTS for inhibitors of Rabies Virus screened against the NCATS CANVASS Library (AID 1347402; calls by dose curve)

Measured: Potency

Nuclear receptor subfamily 1 group I member 3 (Homo sapiens), sequence (Q14994 whole entry, looked up): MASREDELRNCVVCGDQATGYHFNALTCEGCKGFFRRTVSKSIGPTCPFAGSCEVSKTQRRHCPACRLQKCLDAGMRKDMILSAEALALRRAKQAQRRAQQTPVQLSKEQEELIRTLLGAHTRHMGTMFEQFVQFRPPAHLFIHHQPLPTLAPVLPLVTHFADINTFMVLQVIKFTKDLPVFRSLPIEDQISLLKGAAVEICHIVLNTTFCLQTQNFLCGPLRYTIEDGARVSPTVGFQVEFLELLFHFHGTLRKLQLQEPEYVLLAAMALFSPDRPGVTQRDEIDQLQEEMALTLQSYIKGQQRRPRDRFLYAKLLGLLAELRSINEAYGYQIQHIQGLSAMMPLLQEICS
Luciferin 4-monooxygenase (Photinus pyralis), sequence (P08659 whole entry, looked up): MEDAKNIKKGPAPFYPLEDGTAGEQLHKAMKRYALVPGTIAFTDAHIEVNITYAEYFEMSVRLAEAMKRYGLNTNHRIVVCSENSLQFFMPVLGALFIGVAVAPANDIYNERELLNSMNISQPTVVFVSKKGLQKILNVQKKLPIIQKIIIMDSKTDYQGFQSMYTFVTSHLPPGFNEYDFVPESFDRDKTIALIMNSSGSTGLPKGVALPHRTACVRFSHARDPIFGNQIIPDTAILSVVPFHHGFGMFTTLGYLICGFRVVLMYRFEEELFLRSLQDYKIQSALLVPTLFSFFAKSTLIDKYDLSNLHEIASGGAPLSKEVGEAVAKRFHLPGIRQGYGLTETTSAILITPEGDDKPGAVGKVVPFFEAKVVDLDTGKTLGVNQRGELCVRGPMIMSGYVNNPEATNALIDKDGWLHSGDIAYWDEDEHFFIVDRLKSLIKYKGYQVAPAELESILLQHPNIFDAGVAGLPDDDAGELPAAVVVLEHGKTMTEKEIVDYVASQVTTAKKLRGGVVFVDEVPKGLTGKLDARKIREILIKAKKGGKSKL

CCN1C[C@]2(C)CC[C@H](O)[C@]34C1C(C[C@H]23)[C@@]12CC[C@H](CC14)[C@](O)(COC(=O)c1ccc(OC)c(OC)c1)[C@H]2O (stereo partly drawn)
active: [29] 10.8 µM
inactive: [1] | [2] | [3] | [4] | [5] | [6] | [7] | [8] | [9] | [10] | [11] | [12] | [13] | [14] | [15] | [16] | [17] | [18] | [19] | [20] | [21] | [22] | [23] | [24] | [25] | [26] | [27] | [28] | [30] | [31] | [32] | [33]
